Rows were chosen to be rich in hits. Some 9.6% of all compounds tested hit in one or more screens of this group.
HCT116 bCat-KO – beta-catenin-lacking colon tumor cell growth suppression. HCT116 beta-catenin knockout viability, CellTiter-Glo, 60 h; active compounds read low. viability, % at 10 µM. 140,000 tested, 1.5% active. AID 818;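 active means viability at or under a set limit, the compound median less 4 SD, cut at about 6% in these data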;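 further: 0% = Hyamine 1622 control at 20 µM and 100% = untreated cell control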
Autophagy HCS – modulators of autophagy; 190,000 tested, 0.98% active; calls only at 10 µM (by protocol); AID 463193; MEF GFP-LC3 puncta imaging; test concentration mostly 10 µM;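 active means percentage of spot-positive cells more than 3 SD above its plate mean, without a fluorescence outlier flag or 80% toxicity; inconclusive means no clear call, values can overlap the other calls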;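 further: spot-positive cell cutoff set from DMSO-treated cells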
Lmaj promast – inhibitors of Leishmania major promastigote growth | inhibition, % at 10 µM | Leishmania major promastigotes, resazurin fluorescence viability | 200,000 tested, 9% active; in the data active means inhibition above about 50%;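 further: promastigotes grown with compound for 44 hours at 28 °C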
Ins promoter up – MIN6 insulin promoter up-regulation | 190,000 tested, 0.3% active | z-score at 5 µM | MIN6 insulin promoter-GFP reporter, high-content imaging; active compounds read high;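 active means z-score above 3 at 5 µM with at least 500 cells counted in the well; inconclusive means wells under 500 cells, flagged as cytotoxic or low count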
Insulin prom inh – TRM-6 insulin promoter activity inhibition; inhibition, % at 2 µM; AID 1273; TRM-6 cells (human fetal islet line), insulin promoter-eGFP reporter, imaging; reporter expression induced with tamoxifen; 130,000 tested, 0.9% active;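 active means inhibition above the mean plus 3 SD, with well images judged a real hit on visual review, cut at about 60% in these data, passing the limit was not always enough; inconclusive means inhibition over the cutoff but images rejected on review; inactive means inhibition not above the cutoff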
PTEN del growth – PTEN-deleted cell growth suppression | HCT116 PTEN-null viability, CellTiter-Glo, 60 h; active compounds read low | viability, % at 10 µM | 140,000 tested, 1.2% active | AID 827;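 active means viability at or below a set limit, 4 SD under the median of all tested compounds, cut at about 3.7% in these data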;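 further: PTEN knockout HCT116 line with beta catenin targeted HCT116 as companion control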
Active calls of the source: *; i = inactive; ? = inconclusive; . = not tested or not shown; + = active, no number.

SMILES | HCT116 bCat-KO | Autophagy HCS | Lmaj promast | Ins promoter up | Insulin prom inh | PTEN del growth
O=S(=O)(c1cccc(NC(=S)Nc2ccc(Br)cc2Cl)c1)N1CCOCC1 | 94 | i | 52* | 0.31 | 12 | 90
O=[N+]([O-])c1cc(C(F)(F)F)ccc1Sc1nccn1Cc1ccccc1 | 89 | i | -3 | 1.1 | -4 | 85
O=C(N/N=C/c1ccc([N+](=O)[O-])o1)c1cc(-c2ccncc2)nc2ccccc12 | 2.8* | i | 99* | 0.19 | . | 3.3*
CCCCOC(=O)C[N+](C)(C)CCOC1CC2CCC1(C)C2(C)C (centres undefined) | 80 | i | 69* | -0.92 | -10 | 82
Cc1ccc(NC(=O)/C(=C\c2cccs2)NC(=O)c2ccccc2)cc1 | 101 | i | 83* | -0.04 | -11 | 92
O=C(/C=C/c1ccc(Cl)cc1Cl)NCc1ccncc1 | 82 | i | 6 | -0.67 | 26 | 92
O=C(CCC(=O)OCc1cccc([N+](=O)[O-])c1)Nc1ccccc1Cl | . | i | -5 | 0.03 | -14 | .
CCn1ccnc1CN(C)Cc1cn(C)nc1-c1ccccc1F | . | i | 10 | -0.04 | -14 | .
N/C(=N\OC(=O)N1c2ccccc2Sc2ccccc21)c1ccccc1 | 78 | i | 91* | -3.3 | 50 | 74
Clc1cccc(CNCCNCc2cccc(Cl)c2)c1 | . | i | 75* | 0.26 | -8 | .
CC(C)[C@H](CO)Nc1nc(Nc2ccc(Cl)c(C(=O)O)c2)c2ncn(C(C)C)c2n1 | . | . | . | 0.71 | . | .
CCCCCCCCCCCCC(=O)CCCCC(=O)O | . | i | 2 | -0.75 | . | .
CCCN(CCC)CCCOC(=O)c1ccc(Cl)cc1Cl | 99 | i | 90* | 1.3 | -3 | 94
Cn1cnnc1Sc1ccc(C(=O)NCCC23CC4CC(CC(C4)C2)C3)cc1[N+](=O)[O-] | 83 | i | 51* | 0.45 | . | 74
Cc1ccccc1OCC(O)CN1CCN(C)CC1 (centres undefined) | . | i | -12 | 0.7 | . | .
Cc1cccc(NC(=O)c2cc(Cl)sc2Cl)c1C | 93 | i | -3 | 1.2 | . | 102
CCOc1ccc(N(CC(=O)NCc2ccccc2)S(=O)(=O)c2c(C)noc2C)cc1 | 86 | i | 1 | -1.9 | . | 84
CC(C)NC(=S)N=Nc1c(O)[nH]c2ccc(C(C)C)cc12 | 25 | i | 91* | -1.6 | . | 19
O=c1c2oc3ccccc3c2ncn1Cc1ccccc1F | 94 | i | -2 | -0.75 | . | 95
COC(=O)c1ccccc1NC(=O)c1cccs1 | 92 | i | 7 | 0.72 | 62 | 94
Cc1ccc(NN2C(=O)C=C(c3ccc(Cl)cc3)C2=O)cc1 | 42 | i | 6 | -0.74 | 4 | 10
O=C(NCc1ccc2c(c1)OCO2)c1ccc(CSCc2ccc(Cl)cc2)o1 | 93 | i | 51* | -0.53 | -20 | 97
COc1ccc2cnn(CCOc3cc(C)ccc3C(C)C)c(=O)c2c1OC | 64 | i | 95* | -0.36 | 6 | 59
CCS(=O)(=O)N1CCN(c2ccccn2)CC1 | 104 | i | 92* | . | -33 | 92
N#Cc1nc(-c2ccccc2)oc1NCCN1CCCCC1 | 103 | i | 87* | 0.54 | 24 | 95
SMILES | HCT116 bCat-KO | Autophagy HCS | Lmaj promast | Ins promoter up | Insulin prom inh | PTEN del growth
O=C(O)CSC1=NC(=Nc2cccc(Cl)c2)C2(CCCCC2)N1c1ccccc1 | 94 | i | 0 | 0.8 | . | 90
CC1(C)Cn2c(nnc2-c2cccc(O)c2)S1 | 101 | i | -3 | -0.07 | 91* | 100
CCc1nnc(NC(=O)CCc2ccc(C)o2)s1 | 100 | i | -4 | -0.27 | 37 | 111
O=C(COC(=O)c1cc(S(=O)(=O)N2CCOCC2)ccc1O)NCC1CCCO1 (centres undefined) | 98 | i | 5 | 3.8* | 57 | 94
Cc1cc(C(=O)CSc2n[nH]c(N)n2)c(C)n1-c1ccc2c(c1)OCO2 | 61 | i | 60* | -0.24 | -24 | 63
OC(CSc1ccccc1Cl)CN1CCN(c2ccccc2F)CC1 (centres undefined) | 94 | i | 64* | -0.07 | -9 | 105
CSc1nc(-c2ccccc2)nc(SC)c1C(C)=O | 69 | i | 9 | -0.24 | 28 | 68
O=C(CSc1nnc(NC(=O)Cc2ccccc2)s1)NCc1ccco1 | . | i | -11 | 1.1 | 5 | .
COC(=O)[C@@]1(Cc2ccccc2)[C@H]2c3cc(C(=O)N4CCCC4)n(Cc4ccsc4Br)c3C[C@H]2CN1C(=O)c1ccccc1 | 6 | i | 54* | -0.02 | -85 | 12
COc1ccc(NC(=O)N2CCCCCC2)cc1 | . | i | -5 | 0.63 | . | .
Cc1ccc(N2CCN(C(=O)c3cccc([N+](=O)[O-])c3)CC2)cc1Cl | . | i | 0 | -0.65 | 53 | .
CCC(c1nnnn1CCOC)N1CCN(c2nc3ccccc3s2)CC1 (centres undefined) | . | i | 4 | -0.03 | 46 | .
O=C(CN1CCN(c2ccccc2F)CC1)Nc1nnc(C(F)(F)F)s1 | . | i | 0 | 0.15 | 21 | .
Cc1ccccc1NS(=O)(=O)c1cc(S(C)(=O)=O)ccc1Cl | 88 | i | -4 | 0.12 | 13 | 101
Cn1cccc1C(=O)Nc1nc(-c2ccccn2)cs1 | 10 | i | 100* | -0.41 | 9 | 7
Cc1ccc(C2=NN(CCC(=O)NCCC(C)C)C(=O)CC2)cc1 | 93 | i | 73* | -0.72 | -22 | 93
Cc1cccc(N2CCN(C(=O)c3ccc4nc[nH]c4c3)CC2)c1C | 89 | i | -2 | 0.33 | -4 | 83
CC(C)(C)C(=O)Cn1ncc(Br)c(Br)c1=O | . | i | 56* | ? | . | .
Cc1cccnc1NC(=O)C1CCN(S(=O)(=O)c2c(C)noc2/C=C/c2ccco2)CC1 | 50 | i | 5 | 0.05 | -31 | 63
COc1ccc2c(c1)C=C(CN1CCN(C3CCCC3)C(CCO)C1)CO2 (centres undefined) | . | i | 88* | -0.5 | . | .
COc1ccc(-c2cn[nH]c2N)c(OC)c1 | 105 | i | -6 | -1.3 | 84* | 105
Cc1ccc(-c2nn(-c3ccccc3)cc2C=O)o1 | . | i | 52* | -0.17 | . | .
CCOc1cc(/C=C(\CC(=O)O)c2nc3ccccc3s2)ccc1OC | . | i | 98* | 0.42 | 33 | .
COc1cccc(C(=O)Oc2c(CN3CCOCC3)cc(Cl)c3cccnc23)c1 | 1.6* | i | 100* | -1.3 | 14 | 1.4*
CCOC(=O)/C(C(=O)Nc1ccc(Cl)cc1Cl)=C1/NC(C)(C)Cc2ccccc21 | 98 | i | 73* | 1.1 | -33 | 100
Cc1cc(C)n(C(=O)c2ccc(NC(=O)CC(C)C)cc2)n1 | 80 | i | 8 | -0.16 | 74* | 89

Screening data deposited in PubChem by several laboratories.
